From PubChem BioAssay AID1159580 (chemical genetic matrix, 2015)
Where “and” joins values, the source holds several entries; their conditions need not be identical. Equal entries are not always repeated. Out of some 5,500 compounds screened, about 2,000 (36%) were called active. Roughly 18% stayed inconclusive and do not appear here. Rule as the data show it: active = normalized growth mostly below about 0.91 (no sharp cut-off); inconclusive = no clear call, values can overlap the other calls; inactive = mostly above about 0.92. This is one part of the list.

Test: chemical genetic growth profiling, strain panel (AID 1159580);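 also: tested at 20 µM; growth read once vehicle control cultures reached saturation at 30 °C; 1 = growth at the plate median or of vehicle wells; lower values mean less growth of the strain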
Conditions: S. cerevisiae deletion strains, growth OD

Measured: normalized growth

OC(CCN1CCCCC1)(c1ccccc1)c1ccccc1
inactive: locus YAL021C, strain ccr4, hits give low values 1.01 | locus YAL026C, strain drs2, hits give low values 0.985 | locus YAL030W, strain snc1, hits give low values 0.99 | locus YBL061C, strain skt5, hits give low values 0.986 | locus YBR009C, strain hhf1, hits give low values 0.939 | locus YBR021W, strain FUR4, hits give low values 1.02 | locus YBR023C, strain chs3, hits give low values 0.99 | locus YBR171W, strain sec66, hits give low values 0.987 | locus YBR229C, strain ROT2, hits give low values 1 | locus YBR231C, strain swc5, hits give low values 1.01 | locus YBR279W, strain paf1, hits give low values 0.995 | locus YCL011C, strain gbp2, hits give low values 0.969 | locus YCL016C, strain dcc1, hits give low values 0.975 | locus YCL029C, strain bik1, hits give low values 1.01 | locus YCL061C, strain MRC1, hits give low values 1 | locus YCL069W, strain vba3, hits give low values 0.977 | locus YCR088W, strain abp1, hits give low values 0.983 | locus YDL005C, strain med2, hits give low values 1.01 | locus YDL035C, strain GPR1, hits give low values 1.04 | locus YDL040C, strain nat1, hits give low values 0.992 | locus YDL074C, strain BRE1, hits give low values 1.03 | locus YDL101C, strain DUN1, hits give low values 1.01 | locus YDL134C, strain PPH21, hits give low values 1.03 | locus YDL185W, strain tfp1, hits give low values 1.01 | locus YDL192W, strain arf1, hits give low values 1.02 | locus YDR001C, strain nth1, hits give low values 0.989 | locus YDR069C, strain doa4, hits give low values 0.997 | locus YDR101C, strain arx1, hits give low values 0.993 | locus YDR137W, strain rgp1, hits give low values 1.01 | locus YDR159W, strain sac3, hits give low values 1.01 | locus YDR162C, strain NBP2, hits give low values 1.01 | locus YDR195W, strain ref2 1.02 | locus YDR297W, strain sur2, hits give low values 0.984 | locus YDR318W, strain mcm21, hits give low values 1.01 | locus YDR334W, strain swr1, hits give low values 0.99 | locus YDR335W, strain msn5, hits give low values 0.986 | locus YDR388W, hits give low values 1.01 | locus YDR392W, strain spt3, hits give low values 0.886 | locus YDR502C, strain sam2, hits give low values 1 | locus YEL003W, strain gim4, hits give low values 0.98 | locus YEL037C, strain rad23, hits give low values 0.985 | locus YEL061C, strain CIN8 (second series), hits give low values 0.977 | locus YEL061C, strain CIN8, hits give low values 1.01 | locus YER015W, strain faa2, hits give low values 0.994 | locus YER016W, strain bim1, hits give low values 0.997 | locus YER110C, hits give low values 1.01 | locus YER111C, strain swi4, hits give low values 0.983 | locus YER155C, strain BEM2 (second series), hits give low values 0.995 | locus YER155C, strain BEM2, hits give low values 1 | locus YER167W, strain BCK2, hits give low values 1.01 | locus YFR010W, strain ubp6, hits give low values 0.987 | locus YGL078C, strain dbp3, hits give low values 1 | locus YGL086W, strain mad1, hits give low values 1 | locus YGL167C, strain pmr1, hits give low values 0.984 | locus YGL173C, strain kem1, hits give low values 0.986 | locus YGL227W, strain vid30, hits give low values 0.989 | locus YGL240W, strain doc1, hits give low values 1.02 | locus YGL248W, strain PDE1, hits give low values 1.01 | locus YGL253W, strain hxk2, hits give low values 1.02 | locus YGR078C, strain PAC10, hits give low values 1.01 | locus YGR135W, strain pre9, hits give low values 1.01 | locus YGR252W, strain gcn5, hits give low values 1.01 | locus YHR013C, strain ard1, hits give low values 1.01 | locus YHR027C, strain rpn1, hits give low values 0.99 | locus YHR030C, strain SLT2, hits give low values 1.01 and 1.03 | locus YHR079C, strain IRE1 (second series), hits give low values 1.01 | locus YHR079C, strain IRE1, hits give low values 1.03 | locus YHR094C, strain hxt1, hits give low values 1.01 | locus YHR129C, strain ARP1, hits give low values 1 | locus YHR142W, strain chs7, hits give low values 0.946 | locus YHR200W, strain rpn10, hits give low values 1.01 | locus YIL066C, strain RNR3, hits give low values 1.01 | locus YIL073C, strain SPO22, hits give low values 1.09 | locus YIL125W, strain kgd1, hits give low values 1.01 | locus YIR030C, strain dcg1, hits give low values 1.01 | locus YJL092W, strain hpr5, hits give low values 0.988 | locus YJL095W, strain BCK1 (second series), hits give low values 0.982 | locus YJL095W, strain BCK1, hits give low values 0.996 and 1.05 | locus YJL115W, strain asf1, hits give low values 0.982 | locus YJL129C, strain trk1, hits give low values 0.987 | locus YJL134W, strain LCB3, hits give low values 1 | locus YJL154C, strain vps35, hits give low values 0.984 | locus YJL164C, strain tpk1, hits give low values 0.967 | locus YJL166W, strain qcr8, hits give low values 1 | locus YJL168C, strain set2, hits give low values 1.01 | locus YJL187C, strain SWE1 (second series), hits give low values 1.01 | locus YJL187C, strain SWE1, hits give low values 0.996 | locus YJR043C, strain POL32, hits give low values 1.04 | locus YJR066W, strain TOR1, hits give low values 0.938
